CHOP inhibitor: CHOP inhibition in unfolded protein response; inhibition, % at 10 µM; CHO-K1 CHOP-promoter luciferase, tunicamycin-induced, 15-18 h; 220,000 tested, 3.8% active;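 active = compounds that reduced the stress-induced luciferase reporter signal by more than about 70% of percent inhibition, limit read from the data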
WT yeast gro inh: growth inhibition of WT yeast, mitochondrial fusion screen. mitochondrial fusion phenotypic screen, WT strain. inhibition, % at 10 µM. 190,000 tested, 2.1% active. AID 1362; in the data active = inhibition above about 58%; tested in S. cerevisiae
L major viab: Leishmania major promastigote growth inhibition; AID 1063; 200,000 tested, 9% active; inhibition, % at 10 µM; Leishmania major promastigotes, resazurin fluorescence viability; in the data active = inhibition above about 50%;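 also: promastigotes grown with compound for 44 hours at 28 °C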
RAM network inh: yeast RAM network inhibition; S. cerevisiae dse1pr::URA3 reporter, 5-FOA growth OD615, 2 d; analog-sensitive cbk1-as2 kinase mutant strain; inhibition, % at 50 µM; 190,000 tested, 1.8% active; AID 868;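 active = inhibition above a set limit, 3 SD over mean compound inhibition, cut at about 8.4% in these data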;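 also: inhibition rescues growth on 5-FOA so higher OD means more RAM inhibition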
Numbers stand for hits; - = inactive; . = not tested or not shown. Rows were chosen to be rich in hits. Some 13% of all compounds tested hit in one or more screens of this group.

SMILES	CHOP inhibitor	WT yeast gro inh	L major viab	RAM network inh
CC(Sc1nncs1)C(=O)Nc1ccc(Cl)cn1 (configuration not stated)	-	-	-	-
c1ccc(-n2nnc(-c3cccnc3)n2)cc1	-	-	-	-
CC(/C=C1\SC(=S)N(CC(=O)N2CCN(c3ccccc3)CC2)C1=O)=C\c1ccccc1	-	-	-	9.8
CCN(CC)S(=O)(=O)c1ccc(N2CCCC2)c(NS(=O)(=O)c2ccccc2)c1	-	-	63	-
O=C(c1cccs1)N1CCN(CCCc2ccccc2)CC1	75	-	96	-
CN(C1CCCC1)C1CCN(C(=O)CNC(=O)/C=C/c2cccc(C(F)(F)F)c2)CC1	-	-	76	-
Cn1cnnc1SCC(=O)N/N=C/c1ccc(OCC(N)=O)cc1	-	.	.	.
O=[N+]([O-])c1cncc([N+](=O)[O-])c1Nc1ccccc1Cl	-	-	80	-
CCOC(=O)c1cc(-c2ccc(OC(F)F)cc2)nc2c1c(=O)[nH]c(=O)n2C	-	-	-	-
Cc1cc(Cl)ccc1OCC(=O)NCCCn1ccnc1	-	-	-	-
Cc1nc2ccc(NC(=O)COc3cccc(F)c3)cc2s1	-	-	-	-
Cc1ccc(-n2nnnc2SCC(=O)NC2CCCc3ccccc32)c(C)c1 (configuration not stated)	-	-	-	8.5
CN(Cc1ccccc1)C(=O)c1cc2ccccc2o1	-	-	-	-
Cc1[nH]c2ccccc2c1C(=O)C(=O)NCc1cccs1	-	-	-	-
O=C(Cn1[nH]c(=O)c2ccccc2c1=O)NC1CCN(Cc2ccccc2)CC1	-	-	69	-
Cc1nc2ccccn2c1-c1csc(Nc2cccc(O)c2)n1	-	-	-	-
Cc1ccc2nc(N3C(=O)C(O)=C(C(=O)c4cc5ccccc5o4)C3c3cccs3)sc2c1 (configuration not stated)	-	-	-	-
COC(=O)[C@@H]1C[C@]2(OC(=O)c3ccccc3)C=CC(=O)C[C@@H]2N1C(=O)OCc1ccccc1	-	-	100.3	-
Cc1ccnc(NS(=O)(=O)c2ccc(NC(=O)CSc3nc(-c4ccccc4)cc(=O)[nH]3)cc2)n1	-	-	94	-
COC(=O)c1c(NC(=O)CN2CCC3(O)CCCCC3C2c2ccc(F)cc2)sc(C)c1C (configuration not stated)	-	59	77	-
CCCCN(CC)CCNC(=O)c1cc2c(=O)n(C)c3ccccc3c2n1C	-	-	77	-
CC(C)c1ccc(-c2nn(-c3ccccc3)cc2C2C(C#N)=C(N)OC3=C2C(=O)CC(C)(C)C3)cc1 (configuration not stated)	-	-	77	-
Cc1ccc(NC(=O)C(OC(=O)c2cc(C)oc2C)c2ccccc2)cc1 (configuration not stated)	-	-	52	-
O=C(c1cc(Cl)ccc1[N+](=O)[O-])N1CCc2ccccc2C1	-	-	-	-
Cc1cccc(-n2c(SCC(=O)N3CC(=O)Nc4ccccc43)nc3ccccc3c2=O)c1	-	-	-	-
SMILES	CHOP inhibitor	WT yeast gro inh	L major viab	RAM network inh
COc1cccc(NC(=O)CC2COc3ccccc3O2)c1 (configuration not stated)	-	-	57	-
CCOc1ccc(Br)cc1C1C(C(=O)OC)=C(N)Oc2cc(N(C)C)ccc21 (configuration not stated)	-	58.6	100.1	-
CCOc1ccccc1NC1c2ccccc2C(=O)N1c1ccc(C)cn1 (configuration not stated)	-	-	-	-
CCOC(=O)C(C)/C(C)=N/NC(N)=S (configuration not stated)	-	-	61	-
Cc1nnc(SCC(=O)Nc2sc3c(c2C(=O)c2ccccc2)CCCC3)s1	-	-	89	-
COCCCNC(=S)NNC(=O)c1csc(C)n1	-	.	.	.
Cc1ccc2nc(Cl)nc(-c3ccccc3)c2c1	-	-	-	-
Nc1ccc(N2CCCCC2)c(S(=O)(=O)Nc2ccccc2Cl)c1	-	.	.	.
CC(C)=C1C2CCC1C1C(=O)N(NC(=O)COc3ccc(Cl)c(C)c3)C(=O)C21 (configuration not stated)	71.3	-	75.7	-
O=C(Nc1ccccc1-c1ccccc1)NC1CC2CCCC(C1)N2CCc1ccccc1 (configuration not stated)	-	-	72.0	-
O=[N+]([O-])c1ccc(OCC(O)CN2CCN(c3ccccc3F)CC2)cc1 (configuration not stated)	-	-	-	-
O=C(NC(=S)Nc1ccc(CN2CCOCC2)cc1)c1ccc(-c2ccc(Cl)cc2)o1	-	.	.	.
Clc1cccc(Oc2ncccn2)c1	-	-	50.3	-
O=C(CN(Cc1ccccc1)S(=O)(=O)c1ccc(Br)cc1)NCc1ccco1	-	-	100	-
CCc1cc2c(=O)c(-c3nc4ccccc4[nH]3)coc2c(CN2CCC(C)CC2)c1O	.	-	-	.
Cc1ccc(C(=O)N2c3ccccc3N(Cc3ccccc3)C(=O)C2(C)C)cc1	-	85	-	-

Source: PubChem
